According to PubChem BioAssay:
For some assays here: Entries with a potency or affinity are not part of this list. Activity calls are given as the source filed them. Unless noted, how the calls were made is not given here.

Experiments:
[1] = antimalarial activity against Dd2 strain (AID 2302;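 active means growth inhibition above 50% at the single 2 µM test dose, taken to imply half-maximal potency below 2 µM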;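 further: 0% = DMSO untreated growth and 100% = chloroquine plus artemisinin killed control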); details: P. falciparum Dd2 in RBCs, LDH growth readout, 72 h; at 2 µM; stronger effect = higher value
[2] = human hepatoma cell viability loss – ATP luminescence, cytotoxicity control for P. falciparum antimalarial project, primary screen (AID 2303;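 active means inhibition above 50%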;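 further: 0% = DMSO wells and 100% = digitonin-killed cells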); details: HepG2 viability, 24-48 h, at 10 µM, stronger effect = higher value
[3] = biological target: L-lactate dehydrogenase (Plasmodium falciparum (isolate CDC / Honduras)) (UniProt Q27743); test: PfLDH activity inhibition – cell lysate, 3D7 strain, counter-screen for P. falciparum growth inhibition project (AID 2304);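 further: 0% = vehicle and 100% = reference inhibitor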; details: P. falciparum 3D7 crude extract, LDH APAD/NBT absorbance; at 2 µM; stronger effect = higher value
Sequence of L-lactate dehydrogenase (Plasmodium falciparum (isolate CDC / Honduras)) (Q27743 whole entry, looked up): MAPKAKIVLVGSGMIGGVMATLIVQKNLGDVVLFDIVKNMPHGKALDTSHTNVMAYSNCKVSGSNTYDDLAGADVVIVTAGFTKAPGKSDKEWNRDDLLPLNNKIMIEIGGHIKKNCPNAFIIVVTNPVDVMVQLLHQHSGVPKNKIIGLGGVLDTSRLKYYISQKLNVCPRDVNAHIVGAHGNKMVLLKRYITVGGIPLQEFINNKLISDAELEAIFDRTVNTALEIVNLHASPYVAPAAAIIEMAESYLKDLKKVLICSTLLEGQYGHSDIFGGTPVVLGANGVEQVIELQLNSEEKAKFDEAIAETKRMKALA

[4] = inhibition of 3D7 malaria parasite growth – strain 3D7 (AID 2306);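 further: 0% = DMSO wells and 100% = chloroquine plus artemisinin control wells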; details: P. falciparum 3D7 erythrocytic growth, LDH absorbance, 72 h; at 2 µM; stronger effect = higher value
[5] = biological target: Calcium-dependent protein kinase 1 (Plasmodium falciparum (isolate 3D7)) (UniProt P62344); test: PfCDPK1 kinase inhibitors, biochemical, TCAMS library (AID 1159585; cut-off not given, nearly all actives have IC50 up to about 0.98 µM;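 further: inhibitors leave more ATP so luminescence rises with inhibition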); details: recombinant PfCDPK1, Kinase-Glo ATP depletion luminescence
Sequence of Calcium-dependent protein kinase 1 (Plasmodium falciparum (isolate 3D7)) (P62344 whole entry, looked up): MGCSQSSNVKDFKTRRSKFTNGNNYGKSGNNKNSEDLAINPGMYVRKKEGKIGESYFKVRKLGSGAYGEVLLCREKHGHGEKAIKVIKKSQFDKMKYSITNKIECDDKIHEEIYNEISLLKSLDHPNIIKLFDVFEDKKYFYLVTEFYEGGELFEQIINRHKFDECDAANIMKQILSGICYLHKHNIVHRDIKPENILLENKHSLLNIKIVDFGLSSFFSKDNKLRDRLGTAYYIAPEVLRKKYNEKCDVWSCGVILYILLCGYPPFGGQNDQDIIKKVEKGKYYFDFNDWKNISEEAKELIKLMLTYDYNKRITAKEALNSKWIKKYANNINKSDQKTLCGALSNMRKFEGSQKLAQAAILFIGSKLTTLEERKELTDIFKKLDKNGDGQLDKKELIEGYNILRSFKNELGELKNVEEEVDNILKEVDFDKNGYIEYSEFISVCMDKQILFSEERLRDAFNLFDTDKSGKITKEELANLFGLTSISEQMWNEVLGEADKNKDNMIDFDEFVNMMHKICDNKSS

[6] = biological target: Plasmodium falciparum protein kinase 6 (PK6, PF3D7_1337100) (UniProt Q8IDW1); test: PfPK6 kinase inhibitors, biochemical, TCAMS library (AID 1159586); details: recombinant PfPK6, Kinase-Glo ATP depletion luminescence
Sequence of Plasmodium falciparum protein kinase 6 (PK6, PF3D7_1337100) (Q8IDW1 1-305): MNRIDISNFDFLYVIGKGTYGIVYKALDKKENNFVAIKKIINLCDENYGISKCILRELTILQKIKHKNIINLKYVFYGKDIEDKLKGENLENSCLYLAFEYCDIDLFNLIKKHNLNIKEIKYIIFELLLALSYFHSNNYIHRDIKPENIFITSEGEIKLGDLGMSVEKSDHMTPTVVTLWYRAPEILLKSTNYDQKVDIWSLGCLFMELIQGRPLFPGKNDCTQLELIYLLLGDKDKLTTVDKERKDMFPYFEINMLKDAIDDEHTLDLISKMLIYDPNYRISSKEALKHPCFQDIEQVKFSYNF

[7] = biological target: Protein kinase 7 (PK7), Plasmodium falciparum 3D7 (PF3D7_0213400) (UniProt Q7YTF7); test: inhibition of Plasmodium PK7 catalytic activity – biochemical, TCAMS antimalarial set, Kinase-Glo luminescence (AID 1159587); details: recombinant PfPK7, Kinase-Glo ATP depletion luminescence
Sequence of Protein kinase 7 (PK7), Plasmodium falciparum 3D7 (PF3D7_0213400) (Q7YTF7 1-343): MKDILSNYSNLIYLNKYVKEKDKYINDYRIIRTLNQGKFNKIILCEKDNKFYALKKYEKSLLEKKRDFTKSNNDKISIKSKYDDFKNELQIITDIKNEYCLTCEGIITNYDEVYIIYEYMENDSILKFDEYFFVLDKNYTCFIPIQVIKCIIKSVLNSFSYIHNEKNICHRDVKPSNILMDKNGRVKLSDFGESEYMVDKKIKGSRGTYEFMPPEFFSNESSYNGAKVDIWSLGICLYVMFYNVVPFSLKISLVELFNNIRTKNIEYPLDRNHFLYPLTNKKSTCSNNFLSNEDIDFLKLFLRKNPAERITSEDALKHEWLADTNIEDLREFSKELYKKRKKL

[8] = biological target: Calcium-dependent protein kinase 4 (Plasmodium falciparum (isolate 3D7)) (UniProt Q8IBS5); test: PfCDPK4 kinase inhibitors, biochemical, TCAMS library (AID 1159588; cut-off not given, nearly all actives have IC50 up to about 0.91 µM); details: recombinant PfCDPK4, Kinase-Glo ATP depletion luminescence
Sequence of Calcium-dependent protein kinase 4 (Plasmodium falciparum (isolate 3D7)) (Q8IBS5 whole entry, looked up): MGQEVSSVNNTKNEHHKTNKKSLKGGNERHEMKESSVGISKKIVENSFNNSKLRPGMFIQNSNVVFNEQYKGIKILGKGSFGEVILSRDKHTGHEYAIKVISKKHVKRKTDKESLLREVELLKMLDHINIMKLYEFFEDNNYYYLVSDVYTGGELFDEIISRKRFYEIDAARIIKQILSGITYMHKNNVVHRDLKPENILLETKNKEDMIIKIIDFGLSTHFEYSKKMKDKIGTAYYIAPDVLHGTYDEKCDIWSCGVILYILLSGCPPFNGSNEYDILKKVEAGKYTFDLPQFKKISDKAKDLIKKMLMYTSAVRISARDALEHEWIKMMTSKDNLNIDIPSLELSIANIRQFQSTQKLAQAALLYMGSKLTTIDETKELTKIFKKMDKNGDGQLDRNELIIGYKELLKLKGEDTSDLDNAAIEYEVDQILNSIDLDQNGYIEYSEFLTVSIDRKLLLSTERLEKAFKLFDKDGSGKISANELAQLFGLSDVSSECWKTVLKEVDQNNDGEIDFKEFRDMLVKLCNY

CCCN(CCCCCCN(CCC)CCc1ccc(O)c(O)c1)CCc1ccc(O)cc1
active: growth inhibition [4] 90%
inactive: growth inhibition [1] 5% | inhibition [2] 0% | inhibition [3] -1% | outcome [5] | outcome [6] | outcome [7] | outcome [8]

COC(=O)C(NC(=O)NC1CCN(c2ccnc(Nc3ccc(F)cc3)n2)C1)c1ccccc1 (stereo not given)
inactive: growth inhibition [1] 8% | inhibition [2] 11% | inhibition [3] -2% | outcome [5] | outcome [6] | outcome [7] | outcome [8]
active: growth inhibition [4] 87%

Cc1cc(N)cc2[nH]c(-c3ccc(N)cc3)nc12
active: growth inhibition [1] 75% | growth inhibition [4] 96%
inactive: inhibition [2] -7% | inhibition [3] -11% | outcome [5] | outcome [6] | outcome [7] | outcome [8]

CCCN1CCN(c2cc(S(=O)(=O)Nc3ccc(C(=O)NCc4cccc(C(F)(F)F)c4)cc3)ccc2OC)CC1
inactive: growth inhibition [1] 8% | inhibition [2] 27% | inhibition [3] -3% | outcome [5] | outcome [6] | outcome [7] | outcome [8]
active: growth inhibition [4] 92%

CC1CCCN1Cc1cccc(-c2ccc(C(=O)NCCOc3ccccc3)s2)c1 (stereo not given)
inactive: growth inhibition [1] 0% | inhibition [2] 26% | inhibition [3] -3% | outcome [5] | outcome [6] | outcome [7] | outcome [8]
active: growth inhibition [4] 83%

CN1CCC(NCc2ccc(-c3ccc(C(F)(F)F)cc3)cc2)CC1
active: growth inhibition [1] 71% | inhibition [2] 54% | growth inhibition [4] 99%
inactive: inhibition [3] 5% | outcome [5] | outcome [6] | outcome [7] | outcome [8]

Cc1cccn2c(=O)c3cc(C(=O)NCc4cccnc4)c(=N)n(CCc4ccccc4)c3nc12
inactive: growth inhibition [1] 38% | inhibition [2] -2% | inhibition [3] -2% | outcome [5] | outcome [6] | outcome [7] | outcome [8]
active: growth inhibition [4] 99%

O=C(Nc1ccc(F)cc1)NC1CCN(c2ccnc3cc(Cl)ccc23)CC1
inactive: inhibition [2] 10% | inhibition [3] 0% | outcome [5] | outcome [6] | outcome [7] | outcome [8]
active: growth inhibition [1] 57% | growth inhibition [4] 97%

Cc1cc(C(=O)OCC(N)=O)c(C)n1-c1ccc(F)cc1
inactive: inhibition [2] -12% | inhibition [3] 1% | outcome [5] | outcome [6] | outcome [7] | outcome [8]
active: growth inhibition [1] 96% | growth inhibition [4] 97%

CC1(C)CCCC(=Cc2ccc(Br)cc2)C1(O)Cn1ccnc1 (stereo not given)
inactive: inhibition [2] 7% | inhibition [3] 0% | outcome [5] | outcome [6] | outcome [7] | outcome [8]
active: growth inhibition [1] 69% | growth inhibition [4] 99%

COCCNCc1ccc(-c2ccc3c(Nc4ccc(Cl)cc4F)ccnc3c2)o1
inactive: inhibition [2] 15% | inhibition [3] -2% | outcome [5] | outcome [6] | outcome [7] | outcome [8]
active: growth inhibition [1] 100% | growth inhibition [4] 100%

O=C(Nc1ccc(OC2CCN(Cc3ccc(F)cc3)C2)c(Cl)c1)c1ccccc1 (stereo not given)
active: growth inhibition [1] 86% | growth inhibition [4] 91%
inactive: inhibition [2] 11% | inhibition [3] 0% | outcome [5] | outcome [6] | outcome [7] | outcome [8]

CCOC(=O)N1NC(=O)N(c2ccccc2)C1(c1ccccc1)c1ccccc1
active: growth inhibition [1] 82% | growth inhibition [4] 96%
inactive: inhibition [2] 5% | inhibition [3] 6% | outcome [5] | outcome [6] | outcome [7] | outcome [8]

Cc1ccc(O)c(CN2CCCC(COC(c3ccc(F)cc3)c3ccc(F)cc3)C2)c1 (stereo not given)
active: growth inhibition [1] 98% | growth inhibition [4] 98%
inactive: inhibition [2] 19% | inhibition [3] 0% | outcome [5] | outcome [6] | outcome [7] | outcome [8]

O=C(c1csc(-c2cccnc2)n1)N1CCc2cc3nccc(N4CCN5CCC[C@H]5C4)c3cc21
inactive: inhibition [2] -7% | inhibition [3] -3% | outcome [5] | outcome [6] | outcome [7] | outcome [8]
active: growth inhibition [1] 78% | growth inhibition [4] 97%

O=S(=O)(NCCN1CCCC1)c1cccc(-c2ccc(CNCc3ccc(F)cc3)cc2)c1
active: growth inhibition [4] 104%
inactive: growth inhibition [1] 41% | inhibition [2] 38% | inhibition [3] 6% | outcome [5] | outcome [6] | outcome [7] | outcome [8]

COc1ccc2nccc([C@@H](O)CN3CCC(NC(=O)c4cccc(C(=O)c5ccccc5)c4)CC3)c2c1
active: growth inhibition [1] 99% | growth inhibition [4] 99%
inactive: inhibition [2] 13% | inhibition [3] 2% | outcome [5] | outcome [6] | outcome [7] | outcome [8]

Cc1cc(NC(=O)NCCN2CCC(NS(=O)(=O)c3ccccc3Cl)C2)c2ccccc2n1 (stereo not given)
inactive: growth inhibition [1] 43% | inhibition [2] 1% | inhibition [3] -5% | outcome [5] | outcome [6] | outcome [7] | outcome [8]
active: growth inhibition [4] 97%

O=S(=O)(c1cc(Cl)ccc1Cl)N1CCCCC(c2ccc(C(F)(F)F)cc2)=N1
inactive: inhibition [2] 15% | inhibition [3] -1% | outcome [5] | outcome [6] | outcome [7] | outcome [8]
active: growth inhibition [1] 68% | growth inhibition [4] 87%

CCc1ccc(C2CCN(CCCCNC(=O)c3ccc(NC(=O)c4ccc(Cl)cc4)cc3)CC2)c(OCC(=O)OC)c1
inactive: growth inhibition [1] 12% | inhibition [2] 32% | inhibition [3] 6% | outcome [5] | outcome [6] | outcome [7] | outcome [8]
active: growth inhibition [4] 95%

O=C(Nc1ccc(Cl)c(-c2nc3ccccc3[nH]2)c1)c1ccc(-c2ccc(Cl)cc2)o1
inactive: growth inhibition [1] 22% | inhibition [2] 16% | inhibition [3] 0% | outcome [5] | outcome [6] | outcome [7] | outcome [8]
active: growth inhibition [4] 89%

COc1cccc(Cc2c(C)nc3nc(N)nc(N)c3c2C)c1
active: inhibition [2] 65% | growth inhibition [4] 95%
inactive: growth inhibition [1] 1% | inhibition [3] -2% | outcome [5] | outcome [6] | outcome [7] | outcome [8]

Cc1c(C(=O)N2CCc3cc4nccc(N5CCN6CCC[C@H]6C5)c4cc32)cnn1-c1ccc(C#N)cc1
active: growth inhibition [4] 90%
inactive: growth inhibition [1] 27% | inhibition [2] 0% | inhibition [3] -3% | outcome [5] | outcome [6] | outcome [7] | outcome [8]

COc1ccc(CCNCCCCCNCCc2ccc(Cl)cc2)cc1OC
active: growth inhibition [4] 101%
inactive: growth inhibition [1] -2% | inhibition [2] 32% | inhibition [3] -11% | outcome [5] | outcome [6] | outcome [7] | outcome [8]

O=C(c1ccc(-c2ccc(-c3nc4ccccc4[nH]3)s2)cc1)N1CCCCC1CN1CCC(O)C1 (stereo not given)
inactive: inhibition [2] 18% | inhibition [3] 2% | outcome [5] | outcome [6] | outcome [7] | outcome [8]
active: growth inhibition [1] 55% | growth inhibition [4] 84%

CCC[C@@H]([C@@H](CC1CCCCC1)C(=O)N[C@H](C(=O)Nc1nccs1)[C@@H](C)OCc1ccccc1)N(O)C=O
active: growth inhibition [1] 99% | inhibition [2] 51% | growth inhibition [4] 100%
inactive: inhibition [3] -3% | outcome [5] | outcome [6] | outcome [7] | outcome [8]

Cc1ccc(C(c2nnnn2C2CCCC2)N(Cc2ccco2)Cc2ccccc2Cl)cc1 (stereo not given)
active: growth inhibition [1] 78% | growth inhibition [4] 85%
inactive: inhibition [2] 8% | inhibition [3] -2% | outcome [5] | outcome [6] | outcome [7] | outcome [8]

CCC(CCON1C(N)=NC(N)=NC1(C)C)c1ccc(Cl)cc1 (stereo not given)
active: growth inhibition [1] 95% | inhibition [2] 66% | growth inhibition [4] 94%
inactive: inhibition [3] 1% | outcome [5] | outcome [6] | outcome [7] | outcome [8]

O=C(NCC1CC1)C1Cc2c([nH]c3ccc(Br)cc23)C2(CCN(CCc3ccccc3)CC2)N1 (stereo not given)
inactive: growth inhibition [1] 25% | inhibition [2] 14% | inhibition [3] 1% | outcome [5] | outcome [6] | outcome [7] | outcome [8]
active: growth inhibition [4] 88%

O=c1cc(NCCCNCc2scc3c(Cl)cc(C(F)(F)F)nc23)[nH]c2ccccc12
inactive: growth inhibition [1] 21% | inhibition [2] 9% | inhibition [3] -1% | outcome [5] | outcome [6] | outcome [7] | outcome [8]
active: growth inhibition [4] 99%

COc1ccccc1CNc1ccnc(NCCc2cccc(C(F)(F)F)c2)n1
active: growth inhibition [1] 68% | growth inhibition [4] 93%
inactive: inhibition [2] 39% | inhibition [3] -4% | outcome [5] | outcome [6] | outcome [7] | outcome [8]

NC(=O)C1CCN(Cc2ccc(-c3cccc(-c4nc5ccc(F)cc5[nH]4)c3)cc2)CC1
active: growth inhibition [4] 90%
inactive: growth inhibition [1] 3% | inhibition [2] 10% | inhibition [3] -8% | outcome [5] | outcome [6] | outcome [7] | outcome [8]

O=C(Cc1cnc[nH]1)Nc1ccc(-c2ccc(-c3nc4ccc(F)cc4[nH]3)cc2)cc1
active: growth inhibition [1] 91% | growth inhibition [4] 100%
inactive: inhibition [2] 39% | inhibition [3] 0% | outcome [5] | outcome [6] | outcome [7] | outcome [8]

CC(C)CNC(=O)c1ccnc(-c2ccc(CNCCCc3ccccc3)cc2)c1
inactive: growth inhibition [1] 22% | inhibition [2] 12% | inhibition [3] -3% | outcome [5] | outcome [6] | outcome [7] | outcome [8]
active: growth inhibition [4] 99%

COc1cc2c(cc1NS(=O)(=O)c1ccc(OCc3ccc(Br)cc3)cc1)CCN(C1CCC1)CC2
inactive: growth inhibition [1] 30% | inhibition [2] 36% | inhibition [3] 2% | outcome [5] | outcome [6] | outcome [7] | outcome [8]
active: growth inhibition [4] 94%

O=C(/C=C/c1ccc(Cl)c(Cl)c1)NCCCCCN1CCC(NC(=O)NCCc2ccccc2)CC1
active: growth inhibition [4] 100%
inactive: growth inhibition [1] 7% | inhibition [2] 23% | inhibition [3] 2% | outcome [5] | outcome [6] | outcome [7] | outcome [8]

COc1ccc2nccc([C@@H](O)CN3CCC(NC(=O)/C=C/c4ccc5cc(C)[nH]c5c4)CC3)c2c1
active: growth inhibition [1] 93% | growth inhibition [4] 97%
inactive: inhibition [2] 7% | inhibition [3] -6% | outcome [5] | outcome [6] | outcome [7] | outcome [8]

CO/C(=C\C=C\c1cc2cc(Cl)c(Cl)cc2[nH]1)C(=O)NCCCN1CCN(c2cccc(O)c2)CC1
active: growth inhibition [1] 100% | growth inhibition [4] 91%
inactive: inhibition [2] 46% | inhibition [3] -2% | outcome [5] | outcome [6] | outcome [7] | outcome [8]

c1ccc(Oc2ccc(Nc3ccnc4cc(-c5csc(CN6CCCCC6)n5)ccc34)cc2)nc1
inactive: inhibition [2] 22% | inhibition [3] -7% | outcome [5] | outcome [6] | outcome [7] | outcome [8]
active: growth inhibition [1] 95% | growth inhibition [4] 100%

CCNc1cc(C(=O)N[C@@H](Cc2ccccc2)[C@H](O)CNC23CCC(CC2)C3)cc(N2CCCCS2(=O)=O)c1
inactive: inhibition [2] 22% | inhibition [3] -2% | outcome [5] | outcome [6] | outcome [7] | outcome [8]
active: growth inhibition [1] 99% | growth inhibition [4] 97%
